In paper PMC4552634, “A New Set of Chemical Starting Points with Plasmodium falciparum Transmission-Blocking Potential for Antimalarial Drug Discovery” (PLoS ONE, 2015):
The whole screen tested about 13,000 compounds, of which about 3,200 (25%) showed an effect of 50% or more. This is one part of the list.

System: P. falciparum stage V gametocytes
Set-up: BacTiter-Glo ATP luminescence viability of purified stage V gametocytes in 384-well plates, per cent inhibition versus DMSO
Conditions: 48 h, 5 µM; inhibitor

Row | Structure (SMILES) | % Inhibition [%]
1 | Cl.O=C(Oc1ccc(C2CNCCc3c2cc(OC(=O)c2ccc(O)cc2)c(OC(=O)c2ccc(O)cc2)c3Cl)cc1)c1ccc(O)cc1 (stereo not drawn) [TCMDC-141978] | 49.99
2 | O=S(=O)(NCCN1CCCC1)c1ccc(-c2ccc(CNCc3ccsc3)cc2)s1 [TCMDC-132285] | 78.64
3 | O=C(Nc1ccc(C(=O)OCC(c2ccccc2)c2ccccc2)cc1)N[C@@H](Cc1ccc(O)cc1)C(=O)NC1CCN(Cc2ccc(O)cc2)C1 (stereo partly drawn) [TCMDC-135362] | 9.298
4 | COc1ccc2nccc([C@@H](O)CN3CCC(NCc4cc5cccc6c5n(c4=O)CCC6)CC3)c2c1 [TCMDC-140735] | -18.38
5 | O=C(NC1CC1)C1CCN(Cc2cc3ccccc3n2Cc2ccc(Cl)cc2)CC1 [TCMDC-125065] | 41.24
6 | COc1cccc(CCNCc2ccc(-c3cccc(CNC4CCCC4)c3)cc2)c1 [TCMDC-140493] | 66.56
7 | COc1cc(OC)cc(-c2nn(-c3ccc([N+](=O)[O-])cc3Cl)c(=S)n2Cc2ccco2)c1 [TCMDC-135128] | 93.16
8 | CC[C@H]1CN2CC[C@H]1C[C@H]2[C@H](O)c1cc(-c2ccccc2C)nc2ccc(OC)cc12 [TCMDC-141190] | 15.24
9 | Cc1[nH]c(C)c(-c2ccc(Oc3ccc([S+](C)[O-])cc3)cc2)c(=O)c1Br (stereo not drawn) [TCMDC-137400] | 34.54
10 | COc1cc(OC)cc(C(=O)N2CCOC(CCN3CCC(c4ccccc4)CC3)(c3ccc(Cl)c(Cl)c3)C2)c1 (stereo not shown) [TCMDC-135348] | -85.08
11 | COc1ccc2nc(C)cc(Nc3ccc(N4CCN(C)CC4)cc3)c2c1 [TCMDC-125813] | 1.536
12 | CCc1cccc(-c2cc(=N)n(C)c3nc(N)[nH]c(=O)c23)c1 [TCMDC-137737] | -30.45
13 | COc1ccc2c(NN=Cc3ccncc3)ccnc2c1 [TCMDC-142030] | -7.897
14 | CC(C)(C)c1ccc(NC(=O)c2ccc(CN3CCCN(Cc4ccc(F)cc4)CC3)cc2)cc1 [TCMDC-136435] | -15.47
15 | O=C(N[C@@H](Cc1ccccc1)CN1CCC(Oc2ccc(F)cc2)CC1)c1ccc(OCCCN2CCCCC2)cc1 [TCMDC-135416] | 28.27
16 | NC1=NC2(CCCCC2)N(OCCCOc2cccc3ccccc23)C(N)=N1 [TCMDC-131649] | 49.63
17 | CCC(C)CN1CCN(c2ccc(NC(=O)c3cccs3)cc2)CC1C (stereo not shown) [TCMDC-134997] | 0.3581
18 | O=C(Nc1cccc([N+](=O)[O-])c1)Nc1cccc(C(F)(F)F)c1 [TCMDC-123674] | -87.02
19 | CC(C)CC(=O)NC1CCN(Cc2c(-c3cccs3)nc3ccccc3c2C(=O)N[C@@H](C)C2CCCCC2)CC1 [TCMDC-141791] | -23.57
20 | Clc1cccc(C=NNc2ccnc3ccccc23)c1 [TCMDC-142057] | -48.21
21 | Cc1ccc(F)cc1S(=O)(=O)Nc1cccc(CCN2CCC(N3CCCCC3)CC2)c1 [TCMDC-134068] | 67.59
22 | CN(C)CCCOc1ccc(CN2CC[C@H](NC(=O)c3ccc(Cl)c(Cl)c3)C2)c2ccccc12 [TCMDC-140267] | 76.67
23 | NC(N)=NC(=O)Nc1ccc(Cl)c(Cl)c1 [TCMDC-124295] | -4.176

Row | Structure (SMILES) | % Inhibition [%]
24 | CCOc1cc(Cl)c(C(C)NC(=O)c2ccccc2)cc1OCC (stereo not drawn) [TCMDC-123744] | 73.45
25 | Clc1ccc(NC(=NCCCCCCCN=C(Nc2ccc(Cl)cc2)Nc2ccc(Cl)cc2)Nc2ccc(Cl)cc2)cc1 [TCMDC-137529] | 128.8
26 | COC(=O)c1ccc(CC(C)NCC(O)c2cccc(Oc3cccc(C(F)(F)F)c3)c2)cc1 (stereo not shown) [TCMDC-131489] | 30.29
27 | O=C(/C=C/c1ccc(Cl)c(Cl)c1)N1CCC(CN2CCC(c3c[nH]c4ccccc34)C(O)C2)CC1 (stereo not shown) [TCMDC-139825] | -12.75
28 | COc1ccc2nccc([C@@H](O)CN3CCC(NCc4ccc(OC)c(NC(C)=O)c4)CC3)c2c1 [TCMDC-141564] | -24.43
29 | Oc1cccc(Nc2nc(NCc3ccccc3)c3ccccc3n2)c1 [TCMDC-125640] | 36.33
30 | Cc1[nH]c(C)c(-c2ccc(-c3ccccc3)nc2)c(=O)c1Br [TCMDC-136158] | 42.67
31 | O=C(Nc1cccc(Cl)c1)OC1CCCN2CCCCC12 (stereo not shown) [TCMDC-132073] | 14.89
32 | Cc1cnc(C[S+]([O-])c2nc3ccc(C(F)(F)F)cc3[nH]2)cc1OCc1ccccc1 (stereo not drawn) [TCMDC-131542] | 10.44
33 | Clc1ccc(CNc2ccnc(NCc3ccc4c(c3)OCCCO4)n2)c(Cl)c1 [TCMDC-135116] | 30.31
34 | N#Cc1ccc2c(c1)CCN(CCC1CCC(NC(=O)c3cc4ccc(Cl)cc4[nH]3)CC1)C2 (stereo not shown) [TCMDC-139194] | -33.95
35 | CC(C)c1ccc(CN(C)CCCCNC(=O)c2ccc(NC(=O)c3ccc(Cl)cc3)cc2)cc1 [TCMDC-138505] | 20.72
36 | CCC(CC)n1c(COC)cc2c3c(N)nc(N)nc3ccc21 [TCMDC-137313] | -40.93
37 | O=C(C=Cc1ccc(-c2nc3ccccc3[nH]2)cc1)NC1CCN(Cc2ccccc2)CC1 [TCMDC-140400] | -89.03
38 | Cc1ccc(C)c2sc(N(CCCn3ccnc3)C(=O)C=Cc3cccs3)nc12 [TCMDC-124923] | 12.01
39 | COCCCNc1sc(S(=O)(=O)c2ccccc2)nc1S(=O)(=O)c1ccc(Cl)cc1 [TCMDC-124764] | -6.212
40 | FC(F)(F)c1ccc(/C=C/c2cncnc2Nc2ccc3nc(Cc4ccccc4)[nH]c3c2)cc1 [TCMDC-138660] | -4.612
41 | COCCOc1nc(N)nc2ncc(Cc3cc(OC)ccc3OC)c(C)c12 [TCMDC-137754] | 36.3
42 | Cc1cc(C(=O)CN2C(=O)NC3(CCOc4ccccc43)C2=O)c(C)n1Cc1ccc(F)cc1 (stereo not shown) [TCMDC-125246] | -0.05637
43 | CCC1(CC)CN(c2ccccc2)c2ccc(O)cc2S(=O)(=O)C1CC(C)C (stereo not shown) [TCMDC-137217] | -89.07
44 | O=C(Nc1ccc2c(c1)CCNCC2)c1ccc(-c2ccc(Cl)cc2)cc1 [TCMDC-141480] | 106.4
45 | N#Cc1ccc(N2CCN(Cc3ccc(-c4ccc(-c5nc6ccc(F)cc6[nH]5)s4)cc3)CC2)nc1 [TCMDC-133115] | -21.41
46 | Cc1cccc2nc(-c3ccc(-c4cccc(NC(=O)C(C)CN(C)C)c4)s3)[nH]c12 (stereo not shown) [TCMDC-137116] | 33.05

Row | Structure (SMILES) | % Inhibition [%]
47 | O=C(Cc1ccccc1)NC(CCN1CCC(NC(=O)c2ccc(Cl)cc2)CC1)c1ccc(Cl)c(Cl)c1 (stereo not shown) [TCMDC-141709] | -3.295
48 | Cc1cccc2[nH]c(-c3cc(-c4cn[nH]c4)cnc3N)nc12 [TCMDC-133561] | -9.324
49 | Cn1ccnc1CNC(=O)c1ccc(-c2ccc(-c3nc4cc(C(F)(F)F)ccc4[nH]3)s2)cc1 [TCMDC-132353] | 3.481
50 | COc1ccc2nccc(NN=Cc3cccnc3)c2c1 [TCMDC-142032] | -14.51
51 | COc1ccc(C2CC(c3cccs3)=NN2C(=O)CNc2cccc(C#N)c2)cc1OC (stereo not shown) [TCMDC-125050] | -31.46
52 | CN1CCN(CCCN(Cc2csc(-c3ccc(CNCc4ccccc4)cc3)n2)S(=O)(=O)c2ccc(F)cc2)CC1 [TCMDC-141601] | 76.11
53 | O=C(Nc1ccccc1)c1ccc(-c2cc3ccncc3cc2OC2CCNCC2)s1 [TCMDC-134227] | 77.06
54 | COc1ccc(CNC2CCN(C)CC2)cc1-c1ccc(S(=O)(=O)NCc2ccccc2)c(F)c1 [TCMDC-132262] | 59.53
55 | CC(=O)Nc1ccc2[nH]cc(C3CCN(CC4CCC(NC(=O)/C=C/c5ccc(Cl)c(Cl)c5)CC4)CC3)c2n1 (stereo not shown) [TCMDC-140114] | 6.04
56 | CCOc1cc(C(=O)Nc2cccnc2)cc(Br)c1OCCC(C)C [TCMDC-123549] | 16.86
57 | CC1CCCN(c2ccc(NC(=O)c3cccs3)cc2[N+](=O)[O-])C1 (stereo not shown) [TCMDC-124625] | 1.853
58 | CC(Cc1ccc(OCCN2CCN(c3ccccc3)CC2)cc1)NCC(O)c1cccc(Cl)c1F (stereo not shown) [TCMDC-131531] | 24.37
59 | Fc1ccc(CN2CCN(c3ncnc4cc(-c5ccccc5)sc34)CC2)cc1 [TCMDC-132385] | -47.67
60 | Cn1nc(-c2ccc(CNC3CCc4ccccc43)cc2)c2cnc(NCCN3CCCC3)nc21 (stereo not drawn) [TCMDC-135033] | 65.68
61 | Cc1nc(-c2nc(NCCc3c(C)noc3C)ncc2-c2ccsc2)sc1C [TCMDC-125357] | 20.64
62 | COc1ccc2nccc(CCC3(O)CCC(NCc4cc5c(cc4F)SCC(=O)N5)CC3)c2c1 (stereo not shown) [TCMDC-141917] | 62.44
63 | CN(Cc1cc(C(F)(F)F)cc(C(F)(F)F)c1)C(=O)C(Cc1ccc(F)cc1)C1CCCNC1 (stereo not shown) [TCMDC-138909] | 92.9
64 | CCN(CCCN1CCCCC1)c1cc(C)nc(Nc2cccc3c2CCCC3)n1 [TCMDC-132431] | 65.25
65 | O=C(C1CC1)N1c2ccccc2CCc2ccccc21 [TCMDC-123880] | 17.87
66 | Cc1ccccc1OCC(=O)Nc1ccc(-c2nc3cc4ccccc4cc3[nH]2)cc1 [TCMDC-125670] | 10.69
67 | CCCCCCNc1cc(C)nc(/N=C(\N)Nc2cccc(C(F)(F)F)c2)n1 [TCMDC-138510] | 79.07
